For eight molecules, growth results are on record in PubChem BioAssay (NCI).

The panel holds about 83,000 compounds, 20% with a hit somewhere; the sample as a whole holds those more often.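 A percent growth of 40 corresponds to 60% growth inhibition; 0 means no net growth; -100 means all cells died. Active threshold: below 10.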 A number with no mark means an inactive call. The source made the active and inactive calls.

Some test systems named below: HCT-15 colon; HT29 colon; SNB-75 CNS; SNB-19 CNS; U251 CNS; PC-3 prostate; SK-MEL-5 melanoma; UACC-62 melanoma; LOX IMVI melanoma; SK-MEL-28 melanoma; SK-MEL-2 melanoma; EKVX NSCLC; SN12C renal; UO-31 renal; TK-10 renal; ACHN renal; CAKI-1 renal; A498 renal; CCRF-CEM leukemia; MOLT-4 leukemia.
Test in all cases: NCI-60 one-dose screen, 48 h (100 = growth as untreated, 0 = no growth, -100 = all killed)
Conditions in all cases: 10 µM

With `CCOC(=O)c1cc2c(n1Cc1ccccc1)-c1oncc1CC2`, the growth in the experiment on HCT-15 colon was 65.3%; with HT29 colon it was 35.4%; with SNB-75 CNS it was 89.2%; in the experiment on SNB-19 CNS it was 86.2%; with U251 CNS, 95.6%; in the experiment on PC-3 prostate, 76.2%. Further, the growth is 73.5% in the experiment with SK-MEL-5 melanoma; 75.8% with UACC-62 melanoma; 80.9% in the experiment with LOX IMVI melanoma; 89.8% in the experiment on SK-MEL-28 melanoma; 85.7% in the experiment on SK-MEL-2 melanoma; 77% in the experiment with EKVX NSCLC. For the same molecule, the growth in the experiment on SN12C renal is 98.6%; in the experiment with UO-31 renal, 25.4%; in the experiment with TK-10 renal, 101%; in the experiment with ACHN renal, 82.1%; in the experiment with CAKI-1 renal it was 36.5%; in the experiment with A498 renal, 48.4%. The figures for the growth with CCRF-CEM leukemia and in the experiment with MOLT-4 leukemia were 53.1% and 25.2%, respectively.

Turning to `Cc1ccc(S(=O)(=O)Oc2ccccc2-c2ccccc2)cc1`, the growth in the experiment on HCT-15 colon is 23.2%; in the experiment on HT29 colon it was 5.05% (active); with SNB-75 CNS, -12.1% (active); with SNB-19 CNS, 42.8%; in the experiment with U251 CNS, 24.8%; in the experiment with PC-3 prostate it was 42.4%. Besides, the growth is 5.97% (active) in the experiment on SK-MEL-5 melanoma; 37.1% with UACC-62 melanoma; 36% in the experiment with LOX IMVI melanoma; 30.8% in the experiment on SK-MEL-28 melanoma; 28.8% in the experiment on SK-MEL-2 melanoma; 46% with EKVX NSCLC. The growth with SN12C renal is 39.2%; with UO-31 renal, 22.5%; in the experiment on TK-10 renal, 45.5%; with ACHN renal it was 44.2%; in the experiment with CAKI-1 renal it was 14%; in the experiment on A498 renal, 6.79% (active). The growth was 18% in the experiment with CCRF-CEM leukemia and 20.7% with MOLT-4 leukemia.

In the case of `CC(=O)Oc1ccc(C2=Cc3ccc(OC(C)=O)cc3OC2C)cc1` (stereo not drawn), the growth in the experiment on HCT-15 colon was 48.4%; in the experiment with HT29 colon, 93.7%; in the experiment on SNB-75 CNS, 49%; with SNB-19 CNS, 85.2%; in the experiment with U251 CNS, 43.3%; with PC-3 prostate it was 66.3%. Moreover, the growth is 50.2% with SK-MEL-5 melanoma; 45% with UACC-62 melanoma; 44.4% in the experiment on LOX IMVI melanoma; 62.1% in the experiment with SK-MEL-28 melanoma; 61% in the experiment on SK-MEL-2 melanoma; 56.7% with EKVX NSCLC. Moreover, the growth was 66.9% in the experiment with SN12C renal; 18.6% in the experiment with UO-31 renal; 82.7% with TK-10 renal; 10% in the experiment on ACHN renal; 43.6% with CAKI-1 renal; 82.6% in the experiment with A498 renal. Besides, the growth is 24.3% in the experiment with CCRF-CEM leukemia and 36.7% with MOLT-4 leukemia.

For the molecule `COc1ccccc1Cn1cc2c(c1-c1ccccc1)CCc1cnoc1-2`, the growth with HCT-15 colon was 36%; in the experiment on HT29 colon, 12.4%; with SNB-75 CNS, 15.6%; in the experiment on SNB-19 CNS, 53.5%; with U251 CNS, 39.7%; in the experiment on PC-3 prostate, 29.9%. Further, the growth was 18.1% with SK-MEL-5 melanoma; 50.1% with UACC-62 melanoma; 38.1% in the experiment with LOX IMVI melanoma; 58.3% in the experiment on SK-MEL-28 melanoma; 49.2% in the experiment on SK-MEL-2 melanoma; 46.3% in the experiment with EKVX NSCLC. The growth was 50.2% with SN12C renal; 34.1% in the experiment with UO-31 renal; 81.4% in the experiment with TK-10 renal; 49.3% in the experiment with ACHN renal; 4.31% (active) with CAKI-1 renal; 43.2% in the experiment with A498 renal. In addition, the growth with CCRF-CEM leukemia was 30.5%; in the experiment on MOLT-4 leukemia it was 38.8%.

Turning to `CCCCNC(=O)Oc1ccc(/C(=C(\C)c2ccc(OC)cc2)c2ccc(OCCN3CCCCC3)cc2)cc1`, the growth in the experiment on HCT-15 colon was 0.377% (active); in the experiment with HT29 colon, 7.84% (active); with SNB-75 CNS it was 70.6%; in the experiment with SNB-19 CNS, 69.9%; in the experiment with U251 CNS, 38.9%; with PC-3 prostate, 43.3%. The growth is 44.7% with SK-MEL-5 melanoma; 44% in the experiment with UACC-62 melanoma; 20.1% with LOX IMVI melanoma; 2.55% (active) in the experiment with SK-MEL-28 melanoma; 67.8% in the experiment on SK-MEL-2 melanoma; 68.3% with EKVX NSCLC. Besides, the growth in the experiment with SN12C renal is 69.1%; in the experiment with UO-31 renal it was 11.2%; with TK-10 renal it was 102%; with ACHN renal it was 78.6%; in the experiment on CAKI-1 renal it was 60.3%; with A498 renal it was 71%. The results for the growth in the experiment on CCRF-CEM leukemia and in the experiment with MOLT-4 leukemia were 58.5% and 20.1%, respectively.

On to `COc1ccc(Cn2cc3c(c2-c2ccccc2)CC(C)(C)c2cnoc2-3)cc1`, for which the growth in the experiment on HCT-15 colon is 34.8%; in the experiment with HT29 colon, 12.5%; in the experiment on SNB-75 CNS, 13.1%; in the experiment on SNB-19 CNS, 55.2%; in the experiment on U251 CNS, 43.8%; in the experiment with PC-3 prostate, 28.8%. The growth with SK-MEL-5 melanoma is 13.1%; in the experiment with UACC-62 melanoma, 54.6%; with LOX IMVI melanoma it was 35.1%; in the experiment on SK-MEL-28 melanoma it was 58.7%; in the experiment with SK-MEL-2 melanoma it was 53%; in the experiment on EKVX NSCLC, 38.7%. In addition, the growth with SN12C renal is 50.6%; with UO-31 renal it was 43.9%; in the experiment with ACHN renal, 53.9%; in the experiment on CAKI-1 renal, 6.85% (active); in the experiment with A498 renal it was 49.4%; in the experiment on CCRF-CEM leukemia, 22.7%. The growth in the experiment on MOLT-4 leukemia is 40%.

As to `CCOC(=O)C(CCC1=NC(C)(C)CC(C)O1)C(=O)OCC` (stereo not drawn), the growth in the experiment with HCT-15 colon was 46%; with HT29 colon it was 32%; in the experiment with SNB-75 CNS, 104%; with SNB-19 CNS it was 106%; in the experiment with U251 CNS, 82.3%; in the experiment on PC-3 prostate, 76.3%. For the same molecule, the growth with SK-MEL-5 melanoma was 108%; in the experiment on UACC-62 melanoma it was 93.3%; in the experiment with LOX IMVI melanoma, 90.1%; with SK-MEL-28 melanoma it was 107%; in the experiment on SK-MEL-2 melanoma it was 34.1%; in the experiment on EKVX NSCLC, 107%. The growth in the experiment with SN12C renal is 95.7%; in the experiment on UO-31 renal it was 77.5%; in the experiment on TK-10 renal it was 101%; in the experiment on ACHN renal, 6.26% (active); with CAKI-1 renal, 45.7%; in the experiment on A498 renal, 106%. The growth was 111% in the experiment on CCRF-CEM leukemia and 68.8% with MOLT-4 leukemia.

For the molecule `CCN(CC)CCCOC(=O)Nc1ccccc1Cl`, the growth with HCT-15 colon was 111%; in the experiment on HT29 colon it was 103%; with SNB-75 CNS, 120%; with SNB-19 CNS, 104%; in the experiment with U251 CNS, 107%; with PC-3 prostate, 96.1%. In addition, the growth is 105% in the experiment on SK-MEL-5 melanoma; 109% with UACC-62 melanoma; 97.6% in the experiment with LOX IMVI melanoma; 116% in the experiment with SK-MEL-28 melanoma; 101% in the experiment with SK-MEL-2 melanoma; 108% in the experiment with EKVX NSCLC. In addition, the growth was 102% with SN12C renal; 91.7% with UO-31 renal; 98.9% in the experiment on TK-10 renal; 108% in the experiment on ACHN renal; 104% in the experiment on CAKI-1 renal; 88.4% in the experiment with CCRF-CEM leukemia. Also, the growth in the experiment with MOLT-4 leukemia was 98%.
